In the library only some 7.8% were active in any assay of this set; here they are far more common.
Shh pathway inh: Hedgehog pathway signaling inhibitors, primary screen, luminescence, Shh-LIGHT2 cells, Gli-luciferase. Shh-LIGHT2 Gli-luciferase reporter, 30 h. inhibition, % (test concentration not listed). 22,000 tested, 2.1% active;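 active = mean inhibition across valid replicates above about 65%, limit read from the data; inconclusive = mean under the limit, yet half or more replicates past it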;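 also: pathway switched on by Shh-conditioned medium diluted 1 in 25 in low serum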
PD-1 reverse act: activators reversing PD-1 mediated T-cell inhibition, primary screen, luminescence, primary human CD4 T cells, PD-L1 beads; AID 2316, 2010; 29,000 tested, under 10 active; CellTiter-Glo 96 h; activation, % (test concentration not listed); call rule not given here;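 also: 0% = median vehicle wells and 100% = positive control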
NOMO-1 viab: NOMO-1 AML cell viability reduction, primary screen, STK33 inhibitor project, CellTiter-Glo luminescence; NOMO-1 AML viability, 72 h; 37,000 tested, 7.5% active; inhibition, % (test concentration not listed); in the data active = inhibition above about 80%; inconclusive = no clear call, values can overlap the other calls
MITF inh: inhibitors of MITF, primary screen, MITF inhibitor project, cell-based, luminescence; AID 2240, 2010; TRPM1 promoter luciferase, 24 h; inhibition, % (concentration not given with the values); 37,000 tested, 0.28% active; in the data active = inhibition above about 85%; inconclusive = no clear call, values can overlap the other calls; inactive = below about 68%;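 also: human melanocyte line stably carrying TRPM1 promoter luciferase reporter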
Numbers without * were called inactive; ? = inconclusive; / = no result shown.

SMILES	Shh pathway inh	PD-1 reverse act	NOMO-1 viab	MITF inh
COC(=O)/C=C1/C(=O)N/C(=N\c2nc(C)cc(C)n2)N1c1cccc(C)c1	24	0	41	-15
Cc1[nH]c2ccccc2c1C(c1c(C)[nH]c2ccccc12)C(C)C	33	-5	115*	58
C[C@H]1CN([C@@H](C)CO)C(=O)Cc2cc(NS(=O)(=O)c3ccc(Cl)cc3)ccc2O[C@@H]1CN(C)CC1CCCCC1	30	/	120*	24
COCCN1C(=O)/C(=C/c2cn(CC(=O)OC)c3ccccc23)C(=O)N(c2ccccc2)C1=O	-2	1	28	-5
O=C(CC1(O)C(=O)N(Cc2cccc3ccccc23)c2ccccc21)c1ccccn1 (configuration not stated)	/	-7	111*	36
C[C@H]1CN([C@@H](C)CO)C(=O)c2cccc(NC(=O)Nc3ccc(C(F)(F)F)cc3)c2O[C@H]1CN(C)S(=O)(=O)c1cccs1	-9	-3	91*	14
C[C@@H]1CN([C@H](C)CO)C(=O)c2cccc(NC(=O)c3ccc(-c4nccs4)cc3)c2O[C@H]1CN(C)S(=O)(=O)c1ccc(Cl)cc1	76*	/	7	8
Cc1nnc(SCC(=O)Nc2cccc([N+](=O)[O-])c2)s1	/	/	-18	-4
CCc1nc2sc(C)c(C)c2c(=O)n1N	-25	4	22	12
C[C@H]1CN([C@@H](C)CO)C(=O)c2cc(N(C)C)ccc2O[C@H]1CN(C)Cc1ccc(C(=O)Nc2ccccc2N)cc1	/	-2	110*	14
C[C@H](CO)N1C[C@H](C)[C@H](CN(C)S(=O)(=O)c2cccs2)Oc2c(NC(=O)Nc3ccc(C(F)(F)F)cc3)cccc2C1=O	15	-2	92*	27
COc1ccc(OC)c(NC(=O)CC2Sc3ccccc3NC2=O)c1 (configuration not stated)	/	-1	3	-2
O=C1C=CC(O)(/C=C/C(=O)OC[C@H]2O[C@@H](Oc3ccc(O)cc3)[C@H](O)[C@@H](OC(=O)/C=C/C3(O)C=CC(=O)C=C3)[C@@H]2O)C=C1	-5	-10	87*	-5
C[C@H](CO)N1C[C@H](C)[C@H](CN(C)Cc2ccc(C(=O)Nc3ccccc3N)cc2)Oc2ccc(NC(=O)Nc3ccc(F)cc3)cc2CC1=O	/	-4	127*	9
C[C@@H]1CCCCO[C@H](CN(C)Cc2ccc(Cl)c(Cl)c2)[C@@H](C)CN([C@H](C)CO)C(=O)c2cc(NC(=O)Cc3ccccc3)ccc2O1	4	-5	44	15
Nc1nc(-c2ccncc2)ncc1S(=O)(=O)Cc1ccco1	-16	0	18	5
Cc1coc(C)c1C(=O)CC1(O)C(=O)N(CCCC#N)c2ccccc21 (configuration not stated)	/	1	32	3
COC(=O)CSc1nnc(-c2sc3ccccc3c2Cl)n1-c1ccc(OC)cc1	/	-2	85*	-15
Nc1ccc(Br)cc1C(O)c1ccccc1 (configuration not stated)	/	0	13	-4
CC1CCN(S(=O)(=O)c2ccc(NC(=O)c3ccc(C(C)(C)C)cc3)cc2)CC1	-61	0	114*	40
C=C1C(=O)O[C@@H]2/C=C(/CO)CC/C=C(/C=O)C[C@@H](O)[C@@H]12	35	-10	109*	-5
C[C@@H]1CN([C@H](C)CO)C(=O)c2cc(NC(=O)Nc3ccc(F)cc3)ccc2O[C@@H]1CN(C)C(=O)Nc1ccc(C(F)(F)F)cc1	-5	-2	48	13
CCN(CC)c1ncc2c(NCc3ccccc3)nc(SCc3ccccc3)nc2n1	26	-2	43	7
C[C@H](CO)N1C[C@H](C)[C@H](CN(C)Cc2ccc(C(=O)Nc3ccccc3N)cc2)Oc2ccc(NS(=O)(=O)c3ccc(F)cc3)cc2C1=O	/	-2	109*	23
Cc1c(/C=C/c2ccc(Cl)cc2Cl)c(=O)n(-c2ccccc2)n1C	-19	1	38	20
SMILES	Shh pathway inh	PD-1 reverse act	NOMO-1 viab	MITF inh
CC1=CS(=O)(=O)CC1SC(=S)NC(C)C (configuration not stated)	7	-1	?	-1
CCOC(=O)c1c(-c2ccccc2)oc2ccc(O)c(CSCC(=O)Nc3ccccc3)c12	/	-1	126*	20
C[C@@H]1CN([C@H](C)CO)C(=O)Cc2cc(NC(=O)Cc3ccccc3)ccc2O[C@H]1CN(C)Cc1ccc2c(c1)OCO2	-9	0	7	6
C[C@H]1CN([C@@H](C)CO)C(=O)Cc2cc(NC(=O)NC3CCCCC3)ccc2O[C@H]1CN(C)Cc1ccc(C(=O)Nc2ccccc2N)cc1	/	1	139*	24
C=C1C(=O)O[C@H]2[C@H]1[C@@H](OC(=O)C(C)(O)C(C)Cl)C(OC(C)=O)/C(C(=O)OC)=C\CC[C@@]1(C)O[C@H]21 (some centres not stated)	73*	-10	119*	-9
C[C@H]1CN([C@@H](C)CO)C(=O)c2cccc(NC(=O)c3nc4ccccc4s3)c2O[C@H]1CN(C)Cc1ccc(Cl)c(Cl)c1	-25	-1	96*	8
N#CC(C#N)=C(Nc1ccccc1Cl)SCc1cccc(F)c1	112*	-1	87*	89*
COc1ccc([N+](=O)[O-])cc1CSc1nnc(-c2ccccc2)n1-c1ccccc1	/	1	26	8
O=c1c(Cc2cc(Cl)cc(Cl)c2O)c(O)nc2n1CCCS2	/	1	5	-13
COc1ccc(S(=O)(=O)N(C)C[C@@H]2Oc3c(NC(=O)CCCCCC(=O)Nc4ccccc4N)cccc3C(=O)N([C@H](C)CO)C[C@H]2C)cc1	/	1	100*	7
C[C@H]1CN([C@@H](C)CO)C(=O)c2cc(NS(C)(=O)=O)ccc2O[C@H]1CN(C)Cc1ccc(C(=O)Nc2ccccc2N)cc1	/	0	30	-22
C[C@@H]1CN([C@H](C)CO)C(=O)Cc2cc(N(C)C)ccc2O[C@H]1CN(C)Cc1ccc(C(=O)Nc2ccccc2N)cc1	/	-2	127*	33
Cc1ccc(S(=O)(=O)Nc2ccc3c(c2)CC(=O)N([C@H](C)CO)C[C@H](C)[C@H](CN(C)CC2CCCCC2)O3)cc1	32	-2	99*	-12
Cc1ccc2nc(NCCCO)[nH]c2c1	/	/	26	-5
Cn1c(SCC(=O)c2ccc([N+](=O)[O-])cc2)nnc1-c1cccs1	/	1	9	-16
C[C@H](CO)N1C[C@H](C)[C@H](CN(C)Cc2ccc(Oc3ccccc3)cc2)Oc2ccc(NC(=O)Nc3cccc4ccccc34)cc2C1=O	/	-5	113*	19
Cn1c(O)c(C=Nc2cccc(CO)c2)c2ccccc21	10	1	26	-58
Cc1c(-n2c(/C=C\c3ccc([N+](=O)[O-])o3)nc3ccccc3c2=O)c(=O)n(-c2ccccc2)n1C	/	/	115*	43
CC1(C)CCc2cc(-c3ccn(S(=O)(=O)c4ccc(Cl)cc4)n3)ccc2O1	26	-1	68	14
COc1ccc(Cl)cc1NC(=O)CN1C(=O)c2ccccc2S1(=O)=O	/	/	1	-8
Cc1cc(C)nc(Nc2n[nH]c(COc3cccc4cccnc34)n2)n1	/	1	14	-32
Cc1ccc(-c2nnc(-n3cnc4cc(C)c(C)cc43)c3ccccc23)cc1	/	1	42	22
CCOC(=O)C1CCN(C(c2cccc(Cl)c2)c2c(NC(C)=O)sc3c2CCCC3)CC1 (configuration not stated)	20	0	109*	24
C[C@@H]1CN([C@@H](C)CO)C(=O)c2cc(NC(=O)Nc3ccc(C(F)(F)F)cc3)ccc2O[C@@H]1CN(C)C(=O)Nc1ccc2c(c1)OCO2	40	-4	102*	44
C[C@H]1CN([C@@H](C)CO)C(=O)Cc2cc(NC(=O)CCN3CCOCC3)ccc2O[C@H]1CN(C)Cc1ccc(C(=O)Nc2ccccc2N)cc1	/	-3	132*	-12
CCOC(=O)c1sc2ncn(CC(=O)Nc3cccc(Br)c3)c(=O)c2c1C	/	/	39	14

Assay outcomes as filed in PubChem.
